Assay outcomes: PubChem BioAssay, National Center for Advancing Translational Sciences (NCATS)
p53null 32C tox – qHTS Screen for Compounds that Selectively Target Cancer Cells with p53 Mutations: Cytotoxicity of p53 Null Cells at the Permissive Temperature | 0.62% of 55,000 active | H1299-neo p53 null cells, ATP luminescence, 24 h, 32C | Potency, µM (series often up to 46.1 µM), without a hit: at the highest dose activity change, negative = cytotoxicity, actives largely listed as cytotoxic | AID 903, 2007;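 further: potency means the concentration at half of the fitted maximal effect; 0% = DMSO only and -100% = full killing by 100 µM tamoxifen; nearly all actives have a fitted effect of over 55% in size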
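H1299-neo, 600 cells/well; overnight 37C; cpd up to 46 uM, 24 h at 32C; ATPlite luminescence after 20 min RT; normalized to DMSO (0%) and tamoxifen 100 uM (100% kill); Hill-fit AC50.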
pS6 MEF inh – Acumen qHTS Assay for Inhibitors of the mTORC1 Signaling Pathway in MEF (Tsc2-/-, p53-/-) Cells: Sytravon; Potency, µM (highest dose often 38.3 µM), for the others: at the top dose activity change, negative = inhibition, hits mostly inhibitors; 0.78% of 44,000 active; Tsc2-/- p53-/- MEF, phospho-rpS6 immunofluorescence/PI, 24 h;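 further: potency means the concentration at half of the fitted maximal effect; plate controls were DMSO for no effect and rapamycin for full effect; nearly all actives have a fitted effect of over 50% in size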
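Tsc2-/-, p53-/- MEFs (empty-vector stable line) in DMEM + 10% FBS were treated with compounds 24 h at 37 degree Celsius, fixed, and immunostained for phospho-rpS6 (Alexa-488) with propidium iodide counterstain. Laser-scanning cytometry gave % positive cells, normalized against 7.5 nM rapamycin and DMSO.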
OvCa metastasis – Primary qHTS assay for Inhibitors of ovarian cancer metastasis using an organotypic tumor microenvironment (TME) model | 0.1% of 46,000 active | Potency, µM (titrated, usually from 45.8 µM), for the others: top-dose activity change, negative = inhibition, most hits filed as inhibitors | SKOV3ip1-GFP adhesion/invasion on 3D omental model, fluorescence;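 further: potency means the concentration at half of the fitted maximal effect; plate controls were DMSO wells for no effect and tomatine positive control wells for full effect; nearly all actives have a fitted effect of over 65% in size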
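A 3D layer of primary human omental fibroblasts, mesothelial cells, fibronectin and collagen I, grown 48 hr, received SKOV3ip1-GFP cells in serum-free medium plus compounds at 0.36-46 umol/L. After 2 hr RT and 16 hr 37 C, fixed adherent GFP cells were counted; normalized to DMSO and tomatine.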
PMP22 txn prim – Cell-based coincidence reporter assay to measure PMP22 gene transcription in S16 Pmp22-F2sN cells - Primary screen. S16 Pmp22-F2sN Schwann cells, FLuc/NLuc coincidence luminescence, 24 h. Potency, µM (series often up to 57.5 µM), for the others: at the top dose activity change, negative = inhibition, hits mostly inhibitors. 2% of 43,000 active; active means clear falling dose curves in both reporters; inconclusive means both reporters move, but less clearly or upward; inactive means either reporter flat; the % is the NLuc reporter signal; further: potency means the concentration at half of the fitted maximal effect; on the % scale 0 is the no-effect control and ±100 the full control effect
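S16(c9) Schwann cells with FLuc/NLuc coincidence reporter in the Pmp22 3' UTR; compounds pin-transferred, 24 h at 37C. Dual-luciferase read: FLuc first, then NLuc after Stop&Glo, each 10 min at room temperature.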
S16 viability – Cell viability qHTS assay in S16 Pmp22-F2sN cells; S16 Pmp22-F2sN Schwann cells (luciferase reporters placed in the Pmp22 gene) viability, CellTiter-Glo, 24 h; Potency, µM (series often up to 57.5 µM), inactives show top-dose activity change, negative = cytotoxicity, hits mostly cytotoxic; 0.48% of 43,000 active; AID 1508642, 2021; further: potency means the concentration at half of the fitted maximal effect; on the % scale 0 is the no-effect control and ±100 the full control effect; nearly all actives have a fitted effect of over 65% in size
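Luminescence from CellTiter-Glo, read by CCD camera after a 15 min room-temperature incubation, served as the viability signal. Reporter Schwann cells (S16 Pmp22-F2sN) had been treated with pin-transferred compounds for 24 h at 37C.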
p53null 39C kill – qHTS Screen for Compounds that Selectively Target Cancer Cells with p53 Mutations: Cytotoxicity of p53 Null Cells at the Nonpermissive Temperature | H1299 p53-null (neo) cells, 39C, ATPlite viability, 24 h | Potency, µM (doses to about 46.1 µM), for the others: at the highest dose activity, negative = cell killing, actives largely listed as cytotoxic | 0.97% of 55,000 active | AID 904, 2007;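 further: potency means the concentration at half of the fitted maximal effect; 0% = DMSO only and -100% = full killing by 100 µM tamoxifen; nearly all actives have a fitted effect of over 50% in size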
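H1299 lung cancer cells, p53-null (H1299-neo) or expressing p53 A138V (H1299-p53A138V), were plated overnight at 37C, then exposed to compounds at up to 46 uM for 24 hr at 39C. Viability was read by ATP-based luminescence.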
NLuc saturating – Biochemical NLuc saturation counterscreen for small molecule modulators of PMP22 gene expression - Nano-Glo assay; 4% of 690 active; Potency, µM (top dose mostly 57.5 µM), for inactives: at the top dose activity change, negative = inhibition, hits mostly inhibitors; AID 1508638, 2021; Secreted NLuc enzyme (filtered S16 cell medium), Nano-Glo luminescence; shares compounds with PMP22 txn prim; further: potency means the concentration at half of the fitted maximal effect; on the % scale 0 is the no-effect control and ±100 the full control effect
NLuc Km ctr – Biochemical coelenterazine-based NLuc counterscreen for small molecule modulators of PMP22 gene expression - Km assay; shares compounds with PMP22 txn prim; secreted NLuc enzyme, coelenterazine luminescence, Km conditions; Potency, µM (series often up to 57.5 µM), without a hit: top-dose activity change, negative = inhibition, actives largely listed as inhibitors; 5% of 690 active; further: potency means the concentration at half of the fitted maximal effect; on the % scale 0 is the no-effect control and ±100 the full control effect
FLuc ctr PMP22 – Biochemical FLuc counterscreen for small molecule modulators of PMP22 gene expression; 690 tested, under 10 active; Potency, µM (top dose mostly 57.5 µM), without a hit: at the top dose activity, negative = inhibition, most hits filed as inhibitors; purified P. pyralis FLuc, luminescence, 10 min; shares compounds with PMP22 txn prim; further: % of control where 0% means no effect
Target sequence (P08659 whole entry, looked up): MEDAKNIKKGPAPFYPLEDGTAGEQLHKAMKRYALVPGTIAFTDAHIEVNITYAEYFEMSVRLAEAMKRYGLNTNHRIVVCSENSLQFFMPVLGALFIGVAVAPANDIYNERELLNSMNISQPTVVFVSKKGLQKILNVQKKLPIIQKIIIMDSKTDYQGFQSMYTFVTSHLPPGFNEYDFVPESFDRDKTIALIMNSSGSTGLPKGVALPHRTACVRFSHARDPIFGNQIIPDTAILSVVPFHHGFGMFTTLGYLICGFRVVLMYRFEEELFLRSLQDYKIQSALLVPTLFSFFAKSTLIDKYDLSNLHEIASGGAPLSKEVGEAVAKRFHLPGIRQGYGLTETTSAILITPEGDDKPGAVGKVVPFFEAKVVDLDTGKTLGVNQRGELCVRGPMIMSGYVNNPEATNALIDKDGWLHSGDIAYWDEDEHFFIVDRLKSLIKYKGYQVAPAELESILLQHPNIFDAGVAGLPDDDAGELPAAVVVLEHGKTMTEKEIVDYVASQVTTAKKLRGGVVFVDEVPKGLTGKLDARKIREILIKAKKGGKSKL
S16 viab conf – Cell viability qHTS assay in S16 Pmp22-F2sN cells - Confirmatory screen | shares compounds with PMP22 txn prim | S16 Schwann cells viability, CellTiter-Glo ATP luminescence, 24 h | Potency, µM (titrated, usually from 57.5 µM), without a hit: top-dose activity change, negative = viability loss, most hits filed as cytotoxic | 7% of 690 active | AID 1508641, 2021; further: potency means the concentration at half of the fitted maximal effect; on the % scale 0 is the no-effect control and ±100 the full control effect
PMP22 txn conf – Cell-based coincidence reporter assay to measure PMP22 gene transcription in S16 Pmp22-F2sN cells - Confirmatory screen | S16 Schwann cells Pmp22-F2sN, dual luciferase, 24 h | shares compounds with PMP22 txn prim | Potency, µM (doses to about 57.5 µM), inactives show top-dose activity change, negative = inhibition, most hits filed as inhibitors | 22% of 690 active; active means clear falling dose curves in both reporters; inconclusive means both reporters move, but less clearly or upward; inactive means either reporter flat; the % is the FLuc reporter signal; further: potency means the concentration at half of the fitted maximal effect
PMP22 HiBiT cnf – Cell-based HiBiT reporter assay to measure PMP22 protein expression in S16 Pmp22-HiBiT cells - Confirmatory screen; Potency, µM (doses to about 27.9 µM), for inactives: at the top dose activity change, negative = inhibition, usual class: inhibitors; 95 tested, under 10 active; AID 1508647, 2021; S16 Schwann cells Pmp22-HiBiT, luminescence, 48 h; shares compounds with PMP22 txn prim
Target sequence (P25094 whole entry, looked up): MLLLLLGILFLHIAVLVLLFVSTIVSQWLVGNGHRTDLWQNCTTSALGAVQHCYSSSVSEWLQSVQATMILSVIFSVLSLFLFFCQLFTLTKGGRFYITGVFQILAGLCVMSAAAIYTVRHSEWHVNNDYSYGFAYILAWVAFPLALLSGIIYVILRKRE
* marks the source's active call; other numbers are inactive results; i = inactive; u = inconclusive; x = no result shown. Hits are enriched below; roughly 3.1% of the tested compounds scored in any of these assays. Unless noted, the call rests on the fitted dose curve; in most records, active means well fitted curve in the direction sought with a large enough effect; inconclusive means small, poorly fitted or top-dose-only effect, or another doubt; inactive means no such curve, though single readings can be large; an effect the other way counts as inactive or inconclusive.

SMILES	p53null 32C tox	pS6 MEF inh	OvCa metastasis	PMP22 txn prim	S16 viability	p53null 39C kill	NLuc saturating	NLuc Km ctr	FLuc ctr PMP22	S16 viab conf	PMP22 txn conf	others
O=C(CSc1nc2cc(C(=O)NC3CCCC3)ccc2c(=O)n1CC1CCCO1)c1cccc(Cl)c1 (stereo unspecified)	7.2%	0.0%	i	14.1µM*	28.2µM*	0.0%	-18.9%	-5.2%	-5.9%	-7.0%	u
COc1ccccc1CNC(=O)CSc1nnc(C)c2c(C)n(-c3ccccc3)nc12	9.5%	0.0%	-2.0%	15µM*	u	6.8%	u	4.4%	-2.9%	-1.0%	u	PMP22 HiBiT cnf=u
CCOc1ccccc1CNS(=O)(=O)c1cc(-c2onc(C)c2C)ccc1OC	-5.2%	-4.0%	-1.8%	u	u	-6.8%	x	x	x	x	x
CCC1=Nc2cc(C(=O)NCCCOC)ccc2Sc2ccc(Br)cc21	5.8%	u	i	1.27µM*	1.2%	u	-11.2%	-5.5%	8.0%	u	u	PMP22 HiBiT cnf=u
CC(C)=CCCC(C)=CCCC(C)=CCSc1ccccc1C(=O)O	x	x	-15.4%	x	x	x	x	x	x	x	x
CCCC1=Nc2cc(C(=O)NC3CCCC3)ccc2Sc2ccc(C)cc21	23.8%	-9.9%	-7.7%	3.65µM*	1.8%	u	-7.7%	-1.1%	8.5%	-2.4%	4.44µM*
CC(C)(C)C(=O)Oc1ccc2c(c1)nc(NC(=O)c1cccc([N+](=O)[O-])c1)n2CCCO	x	x	7.6%	x	x	x	x	x	x	x	x
O=S(=O)(c1ccccc1)n1nc(-c2ccccc2)nc1NCc1ccc(Cl)cc1	9.2%	-0.1%	i	-34.7%	2.9%	-11.0%	x	x	x	x	x
CCOc1ccccc1CNCc1c(C(=O)O)n(Cc2ccccc2)c2cc(OC)ccc12	-10.6%	-10.6%	i	5.4%	0.0%	u	x	x	x	x	x
CN(C(=O)c1ccc(F)cc1C(F)(F)F)C1CCN(c2nnc(-c3ccnn3C)c3ccccc23)CC1	x	x	-25.6%	x	x	x	x	x	x	x	x
NC1CCC(Nc2nc(Nc3ccc(C(=O)N4CCCCC4)cc3)c3ncn(-c4cccc(F)c4)c3n2)CC1 (stereo unspecified)	x	x	-3.6%	x	x	x	x	x	x	x	x
Cc1ccc(OCCSc2nc3ccc(NC(=O)c4ccc5c(c4)OCO5)cc3s2)cc1	-11.1%	-3.6%	6.4%	13.5µM*	-0.4%	-2.9%	-2.8%	0.9%	-1.9%	u	u
COc1ccc(CC(=O)Nc2sc3c(c2C(=O)Nc2cccc(C)c2)CCCCC3)cc1	-13.4%	9.27µM*	-1.0%	10µM*	25.1µM*	u	-15.2%	5.6%	-13.5%	u	u
CCOc1cc2ncc(C#N)c(Nc3ccc(OCc4ccccn4)c(Cl)c3)c2cc1NC(=O)C=CCN(C)C	x	x	-10.3%	x	x	x	x	x	x	x	x
CCCSc1ncc(Cl)c(C(=O)Nc2sc3c(c2C(=O)NCC)CCCC3)n1	1.4%	1.6%	-14.3%	5.15µM*	14.5%	0.2%	-13.3%	-2.3%	1.5%	-19.3%	u
Cc1ccc(Cl)cc1NC(=O)Cn1c(=O)cc(C)c2c(C)nn(C)c21	-5.3%	-17.4%	15.3%	18.9µM*	19.4%	-4.3%	-15.4%	-13.5%	4.0%	-20.7%	-26.7%
CC(=O)N(C)C1(c2ccccc2)CCN(CCC[C@]2(c3ccc(Cl)c(Cl)c3)CCCN(C(=O)c3ccccc3)C2)CC1	x	x	-13.0%	x	x	x	x	x	x	x	x
COc1ccc(NC(=O)c2ccc3c(SCC(=O)O)c4c(nc3c2)CCCC4)cc1OC	-16.0%	0.5%	-14.8%	-67.1%	u	-9.9%	x	x	x	x	x
O=c1cc(N2CCOCC2)oc2c(-c3cccc4c3sc3ccccc34)cccc12	x	x	-28.9%	x	x	x	x	x	x	x	x
Cc1ccc(CNc2ncnc3c2nc2n3CCCC2)cc1	-12.4%	-1.4%	24.9%	-33.2%	-2.8%	-12.8%	x	x	x	x	x
COc1ccc(NC(=O)Cn2c(=O)c3cccn3c3ccccc32)cc1	6.2%	-18.8%	13.3%	6.7%	5.3%	67.6%	x	x	x	x	x
Cc1ccc(OCC(=O)NCC2(N3CCN(C)CC3)CCCCC2)cc1C	0.2%	u	4.4%	u	-14.3%	-19.1%	x	x	x	x	x
